We go through ten compounds from paper PMC5540273 (PLoS ONE, 2017).

Among the test systems are PLK2; PLK3; PLK4; PRKCD; PRKCE; PRKCH; PRKCI; PRKCQ; PRKD1; PRKD2; PRKD3; PRKG1; PRKG2; PRKX; PRP4; QSK; RAF1; RET.
Details in all cases: concentration: 1 μM,replicates: in singlicate; n = 1
A further experiment concerns T1, PRKR.
T1 construct: gene EIF2AK2

Another experiment deals with T2, PYK2.
T2 construct: gene PTK2B

Molecules are shown by their SMILES.
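Further: KINOMEscan kinase panel screen.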

For `NC(=O)Nc1sc(-c2ccc(F)cc2)cc1C(N)=O` [GW789449], the “%Inh” value came out at 20% with PLK2; 1% in the experiment with PLK3; 26% with PLK4; 20% in the experiment on PRKCD; 17% with PRKCE; 0% in the experiment with PRKCH. The “%Inh” value in the experiment with PRKCI worked out at 25%; in the experiment with PRKCQ, 35%; in the experiment on PRKD1 it was 0%; with PRKD2, 0%; in the experiment on PRKD3, 0%; with PRKG1, 6%. Further, the “%Inh” value with PRKG2 amounted to 8%; with PRKR, 35%; with PRKX it was 0%; in the experiment on PRP4, 75%; in the experiment with PYK2, 26%; in the experiment with QSK, 0%. Also, the “%Inh” value in the experiment with RAF1 turned out to be 43%; in the experiment on RET it was 55%.
For `COc1cc(Nc2nccc(N3CCC(NC(=O)c4cccc(C#N)c4)C3)n2)cc(OC)c1OC` (centres unmarked) [GSK1379751], the “%Inh” value in the experiment with PLK2 is 0%; with PLK3, 0%; in the experiment with PLK4 it was 36%; with PRKCD, 0%; in the experiment with PRKCE, 7%; in the experiment on PRKCH, 0%. Moreover, the “%Inh” value in the experiment on PRKCI, with PRKCQ, in the experiment on PRKD1, in the experiment with PRKD2, with PRKD3 and in the experiment on PRKG1 was 0% each time. Besides, the “%Inh” value amounted to 0% in the experiment on PRKG2; 0% in the experiment on PRKR; 0% with PRKX; 54% with PRP4; 0% in the experiment with PYK2; 0% with QSK. In addition, the “%Inh” value in the experiment with RAF1 is 26%; with RET, 14%.
Consider `COc1cc2ncn(-c3cc(OCC4CCCCC4)c(C(N)=O)s3)c2cc1OC` [GSK204559], for which the “%Inh” value with PLK2 is recorded as 99.3%; in the experiment with PLK3 it was 99.3%; in the experiment on PLK4 it was 4%; with PRKCD, 24%; in the experiment on PRKCE, 0%; in the experiment with PRKCH, 30%. Moreover, the “%Inh” value in the experiment with PRKCI is given as 0%; in the experiment with PRKCQ it was 32%; with PRKD1 it was 0%; with PRKD2, 0%; in the experiment on PRKD3, 2%; in the experiment with PRKG1, 9%. Besides, the “%Inh” value was 0% in the experiment on PRKG2; 0% in the experiment with PRKR; 10% in the experiment with PRKX; 0% in the experiment on PRP4; 0% in the experiment on PYK2; 12% in the experiment with QSK. For the same compound, the “%Inh” value in the experiment on RAF1 turned out to be 9%; in the experiment on RET it was 17%.
Turning to `CCOC(=O)N1CCC(n2cnc(-c3ccc(F)cc3)c2-c2ccnc(N)n2)CC1` [SB-219952], the “%Inh” value with PLK2 was 2%; in the experiment with PLK3, 0%; in the experiment on PLK4 it was 25%; in the experiment on PRKCD, 0%; in the experiment with PRKCE it was 4%; with PRKCH, 0%. For the same compound, the “%Inh” value in the experiment with PRKCI was found to be 8%; in the experiment with PRKCQ it was 1%; with PRKD1, 32%; in the experiment on PRKD2, 5%; in the experiment on PRKD3, 0%; in the experiment with PRKG1, 40%. The “%Inh” value came out at 26% with PRKG2; 0% in the experiment on PRKR; 8% in the experiment on PRKX; 0% with PRP4; 10% with PYK2; 0% in the experiment on QSK. Besides, the figures for the “%Inh” value in the experiment with RAF1 and in the experiment on RET were 0% and 30%, respectively.
Consider `COc1cccc(CNC(=O)NC2CCN(c3ccnc(Nc4cc(OC)c(OC)c(OC)c4)n3)C2)c1` (centres unmarked) [GSK1379765], for which the “%Inh” value in the experiment with PLK2 was found to be 0%; in the experiment with PLK3, 0%; in the experiment on PLK4 it was 43%; in the experiment with PRKCD it was 0%; with PRKCE, 17%; in the experiment with PRKCH, 12%. Also, the “%Inh” value was determined as 31% in the experiment with PRKCI; 37% in the experiment on PRKCQ; 0% with PRKD1; 3% with PRKD2; 0% in the experiment on PRKD3; 3% in the experiment on PRKG1. In addition, the “%Inh” value was determined as 0% with PRKG2; 0% in the experiment with PRKR; 33% in the experiment on PRKX; 48% in the experiment on PRP4; 0% in the experiment on PYK2; 0% in the experiment on QSK. The “%Inh” value was 21% in the experiment on RAF1 and 19% with RET.
In the case of `CCn1c(-c2nonc2N)nc2cncc(Br)c21` [SB-738004], the “%Inh” value in the experiment with PLK2 was 8%; in the experiment on PLK3, 14%; with PLK4 it was 76%; in the experiment with PRKCD it was 21%; with PRKCE, 92.8%; with PRKCH it was 58%. In addition, the “%Inh” value with PRKCI is reported as 36%; in the experiment on PRKCQ, 6%; with PRKD1 it was 0%; with PRKD2 it was 11%; in the experiment on PRKD3, 0%; in the experiment on PRKG1 it was 0%. Further, the “%Inh” value in the experiment with PRKG2 was found to be 92.1%; in the experiment on PRKR, 36%; with PRKX it was 0%; with PRP4 it was 27%; in the experiment with PYK2 it was 0%; in the experiment on QSK, 0%. Besides, the “%Inh” value is 10% in the experiment on RAF1 and 26% with RET.
Consider `CCN1CCN(CCCC(=O)Nc2n[nH]c3nc(-c4ccc(O)cc4)c(Br)cc23)CC1` [SB-731579], for which the “%Inh” value in the experiment with PLK2 amounted to 0%; with PLK3 it was 0%; with PLK4, 0%; in the experiment on PRKCD, 64%; in the experiment with PRKCE, 70%; in the experiment with PRKCH it was 19%. Besides, the “%Inh” value in the experiment with PRKCI is recorded as 2%; in the experiment on PRKCQ, 0%; in the experiment with PRKD1, 1%; in the experiment on PRKD2, 0%; with PRKD3 it was 0%; with PRKG1 it was 3%. For the same compound, the “%Inh” value in the experiment with PRKG2 was 6%; with PRKR, 0%; in the experiment on PRKX, 0%; with PRP4, 0%; with PYK2, 0%; in the experiment on QSK it was 50%. In addition, the entries for the “%Inh” value with RAF1 and with RET were 17% and 23%, respectively.
For the compound `COc1cc2nccc(Nc3ccc(Oc4ccccc4)cc3)c2cc1OC.Cl` [GI261656], the “%Inh” value with PLK2 is given as 0%; with PLK3 it was 0%; with PLK4, 15%; in the experiment with PRKCD, 0%; in the experiment with PRKCE, 0%; with PRKCH, 1%. The “%Inh” value is 0% in the experiment with PRKCI; 0% with PRKCQ; 0% in the experiment with PRKD1; 0% in the experiment with PRKD2; 6% in the experiment with PRKD3; 0% with PRKG1. Besides, the “%Inh” value was found to be 0% with PRKG2; 0% in the experiment with PRKR; 0% in the experiment on PRKX; 48% in the experiment with PRP4; 0% in the experiment on PYK2; 3% with QSK. The “%Inh” value in the experiment on RAF1 was 11%; in the experiment on RET it was 23%.
With `Cn1ccc2ncnc(Oc3ccc(NC(=O)Nc4cccc(C(F)(F)F)c4)c(F)c3)c21`, the “%Inh” value in the experiment on PLK2 came out at 12%; in the experiment on PLK3 it was 33%; in the experiment on PLK4 it was 31%; in the experiment with PRKCD it was 0%; with PRKCE it was 0%; with PRKCH, 0%. In addition, the “%Inh” value in the experiment with PRKCI was 39%; in the experiment on PRKCQ, 0%; in the experiment on PRKD1, 0%; in the experiment on PRKD2, 3%; in the experiment on PRKD3, 0%; in the experiment on PRKG1 it was 18%. Further, the “%Inh” value is reported as 17% in the experiment with PRKG2; 10% in the experiment on PRKR; 0% in the experiment with PRKX; 14% in the experiment with PRP4; 11% in the experiment with PYK2; 0% in the experiment with QSK. Further, the “%Inh” value in the experiment on RAF1 was found to be 80%; in the experiment on RET, 100%.
For the compound `CCNCC(Cc1ccccc1)NC(=O)c1cc(Br)c(-c2ccnc3[nH]ccc23)s1.Cl.Cl` (centres unmarked) [GSK1383280], the “%Inh” value worked out at 30% in the experiment on PLK2; 47% in the experiment with PLK3; 92.3% in the experiment on PLK4; 91.7% in the experiment with PRKCD; 94.5% in the experiment on PRKCE; 93.1% in the experiment with PRKCH. The “%Inh” value was 26% with PRKCI; 74% in the experiment with PRKCQ; 77% in the experiment with PRKD1; 73% with PRKD2; 73% in the experiment on PRKD3; 99% in the experiment on PRKG1. Besides, the “%Inh” value in the experiment with PRKG2 was 99%; in the experiment with PRKR, 22%; in the experiment with PRKX, 95.6%; in the experiment on PRP4, 6%; in the experiment with PYK2 it was 25%; in the experiment on QSK, 0%. Besides, the “%Inh” value in the experiment with RAF1 was found to be 2%; with RET it was 75%.
